Here are results for 50 molecules from PubChem BioAssay AID540253 (National Center for Advancing Translational Sciences (NCATS), 2011).

Among all 340,000 compounds or so, about 240 (0.071%) were called active. A call without a number means that no potency is given here. Inconclusive results (about 5%) are left out. This is one part of a sample in which actives are shown more often than they occur. Calls come from the whole dose curve.
Potency is the fitted concentration of half-maximal effect.

The assay has as its target Snurportin-1 (Homo sapiens) + GTP-binding nuclear protein Ran (Homo sapiens) + Importin subunit beta-1 (Homo sapiens) (UniProt O95149+P62826+Q14974). The experiment in a line: qHTS Assay for Inhibitors of RanGTP induced Rango (Ran-regulated importin-beta cargo) - Importin beta complex dissociation. Note: nearly all actives have a fitted effect of over 45% in size. The conditions noted are these: Biochemical FRET Rango-importin beta; series mostly up to 46.1 µM. The text has this: NIH Molecular Libraries Probe Production Centers Network [MLPCN] NIH Chemical Genomics Center [NCGC] MLPCN Grant: R03 MH090808-01A1 Assay Submitter (PI): Petr Kalab NCGC Assay Overview: The small GTPase Ran regulates transport of macromolecules between the nucleus and the cytoplasm (nuclear transport) and has important functions in mitotic spindle assembly, nuclear envelope (NE) formation and nuclear pore complex (NPC) assembly. RanGTP gradient is thought to promote spindle assembly by providing a spatial clue to microtubule nucleation and Aurora A activation. Because the localized release and binding of importin alpha cargos relays this spatial clue to SAFs, inhibitors of the Rango - importin beta complex can then be used in further understanding their role in cell cycle specifically in mitosis progression. […] Activation of Aurora A has been linked to different types of cancer and a number of Aurora kinase inhibitors are being developed as potential canter therapeutics; therefore, identified inhibitors of this complex could be developed into potential anti-mitotic probes for cancer treatment. Purified recombinant proteins Rango - importin beta and RanGTP-RCC1 stock premixes were provided by the assay submitter. The assay used a fluorescence resonance energy transfer (FRET) Rango biosensor that contains the IBB of human snurportin 1 flanked by yellow fluorescent protein (EYFP) at the amino terminus and cerulean CFP10 at the carboxy terminus. […] RanGTP binding to the complex (in the presence of RCC1) releases the Rango from the complex. The flexibility of the IBB in the freed Rango allows the donor - acceptor fluorophores to interact, resulting in a high FRET signal. Inhibitors will therefore be identified based on the ability to interfere with the FRET signal increase. DMSO treated and no RanGTP-RCC1 (buffer only) wells were used as negative and positive controls respectively. FRET readings were obtained at two time points. FRET reading prior to importin beta addition (pre-read) were used flag potential compound interference; FRET reading after importin beta addition (post-read) were used to identify inhibitors.
NCGC Assay Protocol Summary: Two and a half uL/well of Rango- importin beta premix solution (0.1 uM Rango, 0.25 uM importin beta, 1x PBS, 1mM DTT, 0.02% Tween-20, 0.1% BSA final concentrations) was dispensed into 1536-well assay plates (Greiner, solid black medium-binding plates) with Aurora Discovery BioRAPTR Flying Reagent Dispenser (FRD; Beckton-Dickenson). Compound solution (23 nL) was transferred to the assay plate using Kalypsys pin tool equipped with a 1536-pin tool and incubated at room temperature for 5 min followed by a FRET pre-read using the PerkinElmer Envision plate reader. Two and a half uL/well of RanGTP-RCC1 premix solution (0.6 uM Ran, 2mM GTP, 0.2 uM RCC1, 1x PBS, 1mM DTT, 0.02% Tween-20, 0.1% BSA final concentrations) were then added and incubated at room temperature giving a final reaction volume of 5uL. After 45min FRET post-read was obtained via the Envision plate reader using the same optics and settings as the pre-read (CFP/YFP optimized dual optical module D450/D505; excitation mirror CFP 430/24 nm; and emission filters CFP 486/10 nm and YFP 530/10 nm).
For `Cc1cc(NC(=O)C(C)SCC(=O)Nc2cccc(S(=O)(=O)N3CCCCCC3)c2)no1` (stereo not given), the Potency entry was “inactive”.

On to `CCOc1ccccc1NC(=S)C(=C([O-])c1ccc2c(c1)OCCO2)[n+]1ccc(CC)cc1`, for which the Potency entry was “inactive”.

Regarding `CCN(CC)S(=O)(=O)c1cccc(NC(=O)c2ccc(S(=O)(=O)N3CCCC3)cc2)c1`, the Potency entry was “inactive”.

Consider `CSc1ncnc2c1ncn2CC(=O)C1CCC2C3CCC4=CC(=O)CCC4(C)C3CCC12C` (stereo not given), for which the Potency result was “inactive”.

Regarding `CN(C(=O)c1cccc(NC(=O)Cc2ccc(NC(=O)C3CCCN(C(=O)C4CC4)C3)cc2)c1)C1CC1` (stereo not given), the Potency entry is “inactive”.

As for `CSCCC(NC(=O)COc1ccccc1)C(=O)OCc1ccc(Cl)cc1` (stereo not given), the Potency result was “inactive”.

In the case of `CCc1nnc(NC(=O)c2cc(S(=O)(=O)N3CCN(CC)CC3)ccc2Cl)s1`, the Potency entry is “inactive”.

For `NC1=NOC(=O)C1C1CCCCC1` (stereo not given), the Potency result is “inactive”.

As to `NC(=S)NN=C1CCCC(C(F)(F)F)C1` (stereo not given), the Potency entry was “inactive”.

For the molecule `Nc1ccc2c(c1)C(=Cc1cccnc1)c1ccccc1-2`, the Potency entry is “inactive”.

In the case of `C[C@@H]1NS(=O)(=O)c2cc(Cl)ccc2O[C@@H]1c1ccccc1`, the Potency result is “inactive”.

With `Cc1cc(OCCCC(=O)Nc2cc(S(=O)(=O)N3CCOCC3)ccc2N2CCOCC2)ccc1Cl`, the Potency entry was “inactive”.

Consider `Cn1c(=S)sc2ccc3ccccc3c21`, for which the Potency result was “inactive”.

For `O=C(Cc1ccc(NC(=O)C2CCCN(C(=O)C3CCCCC3)C2)cc1)Nc1cccc(C(=O)N2CCCCC2)c1` (stereo not given), the Potency result is “inactive”.

In the case of `CN(C)CCNC(=O)c1ccc(Cl)c2cc3ccccc3nc12`, the Potency result was “inactive”.

Consider `C[C@@H]1ON(C)[C@H]2C[C@H]3c4cc(N5CCN(C)CC5)ccc4CCN3C(=O)[C@@H]12`, for which the Potency result was “inactive”.

Take `Cc1ccc(-c2csc(C(C#N)=C(O)CN3CCN(C(=O)c4ccco4)CC3)n2)cc1`: the Potency entry is “inactive”.

For the molecule `CCC(=O)N1CCc2cc(Br)c(S(=O)(=O)NCCN3CCCCC3CC)cc21` (stereo not given), the Potency result was “inactive”.

For the molecule `Cc1nc2ccc(N)nc2nc1C`, the Potency entry is “inactive”.

With `O=C(NNC(=O)C1CCCC1)c1ccc(F)cc1`, the Potency result is “inactive”.

Take `CCCC(O)(c1ccccc1)C(c1ccccc1)c1ccccn1` (stereo not given): the Potency entry was “inactive”.

Regarding `Nc1ncnc2c1cnn2C1CC(O)C(CO)O1` (stereo not given), the Potency result is “inactive”.

Regarding `Cc1nc(N)nc(SCc2ccc([N+](=O)[O-])cc2)c1N`, the Potency entry was “inactive”.

Take `CCOC(=O)N(Cc1ccccc1)C1CC1`: the Potency result was “inactive”.

Take `CSCCC(NC(=O)COc1ccccc1)C(=O)N1CCN(c2cccc(C(F)(F)F)c2)CC1` (stereo not given): the Potency result is “inactive”.

Take `CC1C(C)N(C(=O)CCl)c2ccccc2N1C(=O)CCl` (stereo not given): the Potency result is “inactive”.

As to `O=C1CC(C(=O)O)NC(=S)N1` (stereo not given), the Potency entry was “inactive”.

For `CN(C(=O)c1cccc(NC(=O)Cc2cccc(NC(=O)C3CCCN(C(=O)C4CC4)C3)c2)c1)C1CCC1` (stereo not given), the Potency result is “inactive”.

For the molecule `COc1ccc(C(=O)Nc2cccc(/C=C(/CCC(=O)O)c3nc4ccccc4s3)c2)cc1`, the Potency entry is “inactive”.

As for `CCOC(=O)C(CO)NC(=O)C1(NC(C)=O)CCCC1` (stereo not given), the Potency result was “inactive”.

In the case of `Cc1ccc(OCCNC(=O)c2cccc(S(=O)(=O)N3CCN(Cc4ccccc4)CC3)c2)cc1`, the Potency entry was “inactive”.

As to `CCc1ccc(C(=O)C(C)OC(=O)CN2C(=O)NC3(CCCC3)C2=O)cc1` (stereo not given), the Potency entry is “inactive”.

On to `COC1=NC2=NCCN2C(OC)=N1`, for which the Potency entry was “inactive”.

As for `O=[N+]([O-])c1cccc(C=NN=Cc2ccccc2O)c1`, the Potency result was “inactive”.

Turning to `CC(C)=CCc1ccc(O)c(=O)cc1C(C)C`, the Potency result is “inactive”.

On to `O=S1(=O)CCOC[C@H](Cc2ccccc2)N1Cc1ccccc1Br`, for which the Potency entry was “inactive”.

On to `O=C(/C=C/c1ccc([N+](=O)[O-])o1)NNC(=O)c1ccc(F)cc1`, for which the Potency is 20.6 µM [inhibitor] (active).

Turning to `Cn1cc(C2OC(=O)c3ccccc32)c2ccccc21` (stereo not given), the Potency result was “inactive”.

In the case of `COC1=CC(=O)OC(C)(c2ccccc2)C1` (stereo not given), the Potency entry is “inactive”.

Regarding `CC(=O)CSc1nc(CCc2ccccc2)c(C#N)c(=O)[nH]1`, the Potency result was “inactive”.

For `CC(=O)c1cccc(-c2ccc(CN3C(CC(C)C)C(=O)N(Cc4cn(CC5CCCCC5)nn4)CCS3(=O)=O)cc2)c1` (stereo not given), the Potency entry was “inactive”.

Turning to `O=c1oc2ccccc2c(=O)c2ccccc12`, the Potency result is “inactive”.

With `Cc1nc(N)nc(Cl)c1CCC1OCCO1`, the Potency result is “inactive”.

`CN1CCC(N(C)C(=O)c2ccc(Cl)c(S(=O)(=O)Nc3ccc(Cl)cc3)c2)CC1`: the Potency entry was “inactive”.

With `CCOC(=O)C1CCCN(C(=O)C2CCN(S(=O)(=O)c3ccc(Cl)c(C(F)(F)F)c3)CC2)C1` (stereo not given), the Potency entry is “inactive”.

Consider `O=C(NCCc1ccccc1)c1c[nH]c2ccc(F)cc2c1=O`, for which the Potency entry was “inactive”.

Turning to `CCC1([N+](=O)[O-])COC(c2ccc(C(C)C)cc2)OC1` (stereo not given), the Potency result is “inactive”.

In the case of `O=C(Cc1ccc([N+](=O)[O-])cc1)NCCc1ccc2c(c1)OCO2`, the Potency result was “inactive”.

On to `C[n+]1cccc(C(=O)O)c1`, for which the Potency result was “inactive”.

Regarding `CN(CCc1ccccc1)C(=O)c1cccc(NC(=O)Cc2cccc(NC(=O)C3CCCN(C(=O)C4CCC4)C3)c2)c1` (stereo not given), the Potency result was “inactive”.
